The text below walks through data of PubChem BioAssay (Tox21).

Each structure is given as a SMILES string. Several values for one entry are separate records, joined by “and”; a condition that tells them apart may be missing. Equal entries are not always repeated. Results filed as inconclusive are left out. Some structures have more than one record in an assay (separate samples or runs), and their calls can disagree. Activity calls are given as the source filed them. Unless noted, calls follow the shape of the dose curve; as a rule, active = well fitted curve in the direction sought with a large enough effect in the repeat runs; inconclusive = weak or mixed curves; inactive = no such curve, though single readings can be large; an effect the other way counts as inactive or inconclusive.

Assay [1] concerns the target Retinoic acid receptor RXR-alpha (Homo sapiens) (UniProt P19793). Kind of assay: qHTS assay to identify small molecule agonists of the RXR signaling pathway (AID 1159527; calls by dose curve; also: nearly all actives have a fitted effect of over 35% in size; also: potency is read from the fitted curve at half-maximal effect). The procedure, abridged:
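Agonist mode; 9-cis retinoic acid positive control. HEK 293T UAS-bla reporter cells, 2% charcoal-stripped FBS, 16 hr compound exposure at 37 C/5% CO2. LiveBLAzer B/G FRET substrate 2 hr RT; ex 405, em 460/530 nm.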

A short description of assay [2]: qHTS assay to identify small molecule agonists of the RXR signaling pathway - cell viability counter screen (AID 1159529). Also: series mostly up to about 77 µM; nearly all actives have a fitted effect of over 50% in size. The procedure, abridged: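 Luminescence from CellTiter-Glo (30 min, RT) measured viability in the same wells as the beta-lactamase reporter readout. Cells: GeneBLAzer RXR-alpha HEK 293T, 2% charcoal-stripped FBS. Compound exposure 16 hr, 37 C.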

Assay [3] can be described thus: qHTS assay to identify small molecule antagonists of the retinoid acid receptor (RAR) signaling pathway - cell viability counter screen (AID 1159551). Also: nearly all actives have a fitted effect of over 35% in size. The procedure, abridged:
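Seed C3RL4 cells; next day add compound, then retinol to 1 uM final; incubate 6 h at 37 C; add CellTiter-Glo; read luminescence after 30 min at RT.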

Assay [4] can be described thus: qHTS assay to identify small molecule antagonists of the retinoic acid receptor (RAR) signaling pathway (AID 1159552; also: nearly all actives have a fitted effect of over 50% in size; also: potency is read from the fitted curve at half-maximal effect). The procedure, abridged:
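Luminescence from a RARE luciferase reporter in C3RL4 cells served as read-out. Cells received compounds together with 1 uM final retinol and incubated 6 hr at 37 C before detection reagent was added for 30 min at room temperature.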
On the technique in general: qHTS replaces the single test concentration by a dilution series.

The nature of assay [5]: qHTS assay to identify small molecule agonists of the retinoic acid receptor (RAR) signaling pathway (AID 1159553). The procedure, abridged:
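Activation of retinol signaling was monitored via a RARE luciferase reporter in C3RL4 cells. After 6 hr compound treatment at 37 C, detection reagent was added for 30 min at room temperature before luminescence reading.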

Assay [6] is described as follows: qHTS assay to identify small molecule antagonists of the estrogen related receptor (ERR) signaling pathway - cell viability counter screen (AID 1224818).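 Also: series mostly up to about 46 µM; viability measured after 17.5 h of compound exposure.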 The procedure, abridged:
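In the same ERR cell assay, compound-treated wells (17.5 h, 37 C) were multiplexed with a fluorogenic viability reagent, CellTiter-Fluor, read after 30 min to flag cytotoxic substances.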

Assay [7] in a line: qHTS assay to identify small molecule antagonists of the estrogen related receptor signaling pathway with the pleiotropic PPARgamma coactivator (PGC) cell viability counter screen (AID 1224822; also: series mostly up to about 46 µM). The procedure, abridged:
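Compounds in DMSO, with positive and negative controls, were applied to PGC/ERR cells (2,000/well) and left 17.5 h at 37 C before CellTiter-Fluor detection.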

Assay [8] is described as follows: qHTS assay to identify small molecule antagonists of the estrogen related receptor (ERR) signaling pathway from Tox21 library - cell viability counter screen (AID 1224834). Also: nearly all actives have a fitted effect of over 30% in size. The procedure, abridged:
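CellTiter-Fluor fluorescence measured; ERR cells; 17.5 h compound incubation at 37 C; 30 min reagent step.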

Assay [9] can be described thus: qHTS assay to identify small molecule agonists of the constitutive androstane receptor (CAR) signaling pathway - cell viability counter screen (AID 1224836). Also: series mostly up to about 92 µM; nearly all actives have a fitted effect of over 45% in size. The procedure, abridged: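 Viability read-out: CellTiter-Fluor fluorescence after 23 h compound exposure at 37 C/5% CO2 in double-stable HepG2-CYP2B6-hCAR cells, with PK11195 present at 0.75 uM final; compounds tested in 15-point titration.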

Assay [10] in a line: qHTS assay to identify small molecule antagonists of the constitutive androstane receptor (CAR) signaling pathway - cell viability counter screen (AID 1224837). Also: series mostly up to about 92 µM; nearly all actives have a fitted effect of over 45% in size. The procedure, abridged: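 Using CellTiter-Fluor, viability is scored in HepG2 cells stably carrying hCAR and a 2.2kb CYP2B6 reporter after 23 hr compound exposure across 15 concentrations, with CITCO present at 50 nM.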

For assay [11], the target named is Nuclear receptor subfamily 1 group I member 3 (Homo sapiens) (UniProt Q14994). Kind of assay: qHTS assay to identify small molecule antagonists of the constitutive androstane receptor (CAR) signaling pathway (AID 1224838).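 Also: HepG2 cells stably expressing hCAR with CYP2B6 luciferase reporter stimulated by CITCO; nearly all actives have a fitted effect of over 40% in size.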 Also: potency is read from the fitted curve at half-maximal effect. The procedure, abridged:
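Reporter luminescence was quantified after 24 h exposure of hCAR/CYP2B6-2.2kb double-stable HepG2 cells to compounds at 15 concentrations in the presence of 50 nM CITCO final.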

For assay [12] the target is unchanged. The assay can be described thus: qHTS assay to identify small molecule agonists of the constitutive androstane receptor (CAR) signaling pathway (AID 1224839). Also: series mostly up to about 92 µM; nearly all actives have a fitted effect of over 15% in size. The procedure, abridged:
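Luminescence read-out (ONE-Glo, 30 min, room temperature) from double-stable HepG2-CYP2B6-hCAR cells exposed 24 h to 15-point compound series in presence of 0.75 uM PK11195 final.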

A short description of assay [13]: qHTS assay to identify small molecule antagonists of the estrogen related receptor signaling pathway with the pleiotropic PPARgamma coactivator (PGC) from Tox21 10K library - cell viability counter screen (AID 1224840; active = well fitted cell-killing curve with a large enough effect in the repeat runs, not every such curve was filed as active; also: nearly all actives have a fitted effect of over 40% in size). The procedure, abridged: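 Here the PGC/ERR cells serve as a cytotoxicity control: they are exposed to compounds for 17.5 hours at 37 C, and live-cell signal is quantified using CellTiter-Fluor fluorescence.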

A short description of assay [14]: qHTS assay to identify small molecule antagonists of the estrogen related receptor (ERR) signaling pathway (AID 1224819;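 also: luminescence from an ERR-driven luciferase reporter measured with One-Glo reagent; series mostly up to about 46 µM; nearly all actives have a fitted effect of over 50% in size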). The procedure, abridged:
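qHTS in ERR cells, 2,000/well, 1536 format. Cpd (DMSO) added after 6 h settle, 18 h 37 C. One-Glo luminescence, 30 min RT.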

The nature of assay [15]: qHTS assay to identify small molecule agonists of the estrogen related receptor (ERR) signaling pathway (AID 1224820). The procedure, abridged: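 Cells: ERR line from NTP, 2,000/well. Pre-incubation 6 h, 37 C/5% CO2. Compound (DMSO) pin transfer, 18 h 37 C. One-Glo, 30 min RT, luminescence.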
Assay [16] has as its system estrogen-related receptor alpha (ERRalpha) with PGC-1alpha coactivator, human. The assay can be described thus: qHTS assay to identify small molecule antagonists of the estrogen related receptor signaling pathway with the pleiotropic PPARgamma coactivator (PGC) (AID 1224821; calls by dose curve;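 also: series mostly up to about 46 µM; lower luminescence signal means antagonism of PGC/ERR signalling; nearly all actives have a fitted effect of over 50% in size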). The procedure, abridged:
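Luminescent read-out (One-Glo, 30 min at room temperature) following 18 h treatment of PGC/ERR cells at 37 C with compounds delivered in DMSO. Cells had settled 6 h at 37 C/5% CO2 before dosing.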

Assay [17] in a line: qHTS assay to identify small molecule agonists of the estrogen related receptor signaling pathway with the pleiotropic PPARgamma coactivator (PGC) (AID 1224823). The procedure, abridged:
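Steps: plate PGC/ERR cells at 2,000 cells/well; incubate 6 h, 37 C/5% CO2; pin-transfer compounds (DMSO); incubate 18 h, 37 C; add One-Glo; 30 min RT; read luminescence.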

In assay [18] the target is Luciferin 4-monooxygenase (Photinus pyralis) (UniProt P08659). The assay can be described thus: qHTS assay to identify small molecule inhibitors of firefly luciferase (AID 1224835). Also: series mostly up to about 120 µM; nearly all actives have a fitted effect of over 25% in size. The procedure, abridged:
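Biochemical qHTS: compounds run as interplate titrations against purified firefly enzyme, with D-luciferin and ATP each at its KM concentration. Light output recorded by CCD imaging.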

A short description of assay [19]: qHTS assay to identify small molecule antagonists of the estrogen related receptor signaling pathway with the pleiotropic PPARgamma coactivator (PGC) from Tox21 10K library (AID 1224841; call rule not given here). The procedure, abridged:
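Each well held 2,000 PGC/ERR cells, pre-incubated six hours (37 C, 5% CO2). Test substances in DMSO were added by pin tool and left for 18 h at 37 C before luciferase detection by One-Glo.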

Assay [20] is described as follows: qHTS assay to identify small molecule agonists of the estrogen related receptor signaling pathway with the pleiotropic PPARgamma coactivator (PGC) from Tox21 10K library (AID 1224842). Also: nearly all actives have a fitted effect of over 15% in size. The procedure, abridged:
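PGC/ERR reporter cell line, 2,000 cells per well, incubated 6 h at 37 C before 23 nL compound in DMSO was added. After 18 h at 37 C, One-Glo luminescence read following 30 min at room temperature.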
% is scaled to controls: 0 for no effect and ±100 for the full control effect.

Chain of Nuclear receptor subfamily 1 group I member 3 (Homo sapiens) (Q14994 whole entry, looked up): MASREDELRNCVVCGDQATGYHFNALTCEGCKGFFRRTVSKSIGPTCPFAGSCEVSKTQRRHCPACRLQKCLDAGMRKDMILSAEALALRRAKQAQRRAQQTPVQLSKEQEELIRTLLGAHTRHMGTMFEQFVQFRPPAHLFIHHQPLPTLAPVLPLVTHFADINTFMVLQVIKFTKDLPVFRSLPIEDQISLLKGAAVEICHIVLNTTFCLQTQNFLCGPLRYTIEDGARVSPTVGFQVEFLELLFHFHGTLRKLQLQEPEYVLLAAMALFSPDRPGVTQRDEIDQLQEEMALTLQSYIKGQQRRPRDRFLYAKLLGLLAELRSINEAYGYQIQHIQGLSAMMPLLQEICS
Chain of Retinoic acid receptor RXR-alpha (Homo sapiens) (P19793 whole entry, looked up): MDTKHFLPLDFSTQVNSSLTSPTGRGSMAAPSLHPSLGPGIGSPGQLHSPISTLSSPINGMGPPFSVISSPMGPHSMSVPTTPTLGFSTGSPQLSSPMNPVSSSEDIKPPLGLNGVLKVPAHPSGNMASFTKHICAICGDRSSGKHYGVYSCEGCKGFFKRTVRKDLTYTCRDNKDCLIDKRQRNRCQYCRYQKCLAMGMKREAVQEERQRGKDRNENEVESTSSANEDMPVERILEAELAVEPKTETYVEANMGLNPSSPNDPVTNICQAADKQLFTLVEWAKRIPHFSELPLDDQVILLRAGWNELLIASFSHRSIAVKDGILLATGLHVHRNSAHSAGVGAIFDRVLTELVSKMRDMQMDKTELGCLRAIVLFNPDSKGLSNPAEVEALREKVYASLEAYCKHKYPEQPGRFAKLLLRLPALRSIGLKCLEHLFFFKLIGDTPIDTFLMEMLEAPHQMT
Chain of Luciferin 4-monooxygenase (Photinus pyralis) (P08659 whole entry, looked up): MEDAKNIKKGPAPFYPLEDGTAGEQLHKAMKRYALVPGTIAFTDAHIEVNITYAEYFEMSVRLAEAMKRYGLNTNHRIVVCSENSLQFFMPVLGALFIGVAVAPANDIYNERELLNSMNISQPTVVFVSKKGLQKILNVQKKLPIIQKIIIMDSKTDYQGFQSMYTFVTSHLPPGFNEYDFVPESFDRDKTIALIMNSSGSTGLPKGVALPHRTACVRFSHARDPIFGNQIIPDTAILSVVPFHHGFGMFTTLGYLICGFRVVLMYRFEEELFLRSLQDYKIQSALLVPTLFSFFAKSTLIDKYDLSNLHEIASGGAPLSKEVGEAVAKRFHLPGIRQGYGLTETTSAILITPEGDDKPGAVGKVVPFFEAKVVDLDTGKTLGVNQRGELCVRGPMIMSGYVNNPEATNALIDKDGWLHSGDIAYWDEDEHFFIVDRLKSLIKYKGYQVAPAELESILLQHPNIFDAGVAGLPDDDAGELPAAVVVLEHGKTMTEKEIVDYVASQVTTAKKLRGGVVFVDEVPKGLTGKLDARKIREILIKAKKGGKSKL

For `c1ccc([C@H]2CN3CCSC3=N2)cc1`, the Potency entry in assay [1], in assay [2], in assay [4], in [5], in assay [8] and in assay [9] was “inactive” each time. For the same compound, the Potency result in assay [10], in [11], in assay [12] and in assay [13] was “inactive” in each case. Besides, the compound was classed as inactive in assay [3], in assay [6] and in [7].
Consider `Cc1ccc(=O)n(-c2ccccc2)c1`, for which the Potency result in [1], in [2], in assay [4], in [5], in [8] and in [18] was “inactive” each time. Also, the Potency entry in [9], in assay [10], in [11], in assay [12], in assay [13] and in assay [19] was “inactive” each time. In addition, the compound was classed as inactive in assay [3], in assay [6], in [14], in assay [15], in assay [16] and in assay [7]. Besides, the call in assay [17] and in assay [20] was inactive.
For `O=C(O)CN(CCOCCOCCN(CC(=O)O)CC(=O)O)CC(=O)O`, the activation in assay [1] was 10% [at 0.29 µM] (inactive); in assay [5], 2.01% [at 0.756 µM] (inactive); in assay [20] it was -0.694% [at 0.349 µM] (inactive). Besides, the figures for the activity change, negative = cytotoxicity in assay [2], in assay [3] and in assay [10] were -0.722% [at 0.29 µM] (inactive), 0.187% [at 0.349 µM] (inactive) and 4% [at 0.349 µM] (inactive), respectively. For the same compound, the activity, negative = inhibition in assay [4] is 12.3% [at 0.349 µM] (inactive); in [19] it was 5.6% [at 0.349 µM] (inactive). Besides, the result in [6], in [14], in assay [15], in assay [16], in assay [7] and in [17] was inactive. Also, the viability change, negative = cytotoxic is 1.46% [at 0.349 µM] (inactive) in assay [8], -0.739% [at 0.349 µM] (inactive) in assay [9] and -9.4% [at 0.349 µM] (inactive) in [13]. In [18], the activity change, negative = inhibition was 0.561% [at 0.435 µM] (inactive).
On to `CCOC(=O)Nc1ccc(NCc2ccc(F)cc2)nc1N`, for which the Potency result in [1], in assay [2], in assay [4], in assay [5], in assay [8] and in [9] was “inactive” in each case. For the same compound, the Potency entry in [10], in [11], in assay [12], in assay [13] and in assay [19] was “inactive” in each case. Also, the call in assay [3], in [6], in [15], in assay [16], in assay [7] and in assay [17] was inactive.
Turning to `COC(=O)[C@@H](N)Cc1ccc(O)c(O)c1`, the Potency result in assay [1], in [2], in assay [4], in assay [5], in [8] and in assay [18] was “inactive” throughout. The Potency result in assay [9], in assay [10], in [13] and in assay [19] was “inactive” in each case. In addition, the result in assay [3], in assay [6], in assay [14], in assay [15], in [16] and in assay [7] was inactive. For the same compound, the outcome in [17] was inactive.
With `C[N+](C)(C)CCCCCC[N+](C)(C)C`, the Potency result in [1] was “inactive and 10.7 µM (active)”; in [4], “inactive and 16.8 µM (active)”; in assay [11], “inactive and 26.6 µM (active)”. For the same compound, the Potency result in [2], in assay [5], in [8], in [18], in [9] and in assay [10] was “inactive” each time. Besides, the Potency result in [12] and in assay [13] was “inactive” throughout. Moreover, the call in [3], in assay [6] and in assay [7] was inactive.
Regarding `CCN(Cc1ccncc1)C(=O)C(CO)c1ccccc1` (configuration not stated), the Potency result in [1], in [2], in assay [4], in assay [5], in assay [8] and in assay [9] was “inactive” in each case. The Potency entry in assay [10], in assay [11], in assay [12] and in assay [13] was “inactive” in each case. Moreover, the compound was classed as inactive in assay [3], in [6] and in assay [7].
